The results in this text go back to PubChem BioAssay.

Assay [1] concerns Plasmodium falciparum Sir2 (PF13_0152, Sir2A). In words: Plasmodium falciparum Sir2A binding compounds – biochemical, small-molecule microarray, 635 nm fluorescence, primary screen (AID 1098).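 Further: score merges spot fluorescence intensity with its signal-to-noise ratio.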 Particulars: fluorescence 635 nm, higher = more signal.
Assay [2] can be described thus: probe aDKK1 binding to arrayed compounds – biochemical, biotinylated probe, 635/667 nm fluorescence, primary screen (AID 1099).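 Further: score merges 667nm spot fluorescence with signal to noise across triplicate slides; reference of the scale not given here.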 Particulars: small-molecule microarray, higher = more signal.
The nature of assay [3]: probe aCHRDL2 binding to arrayed compounds – biochemical, biotinylated probe, 635/667 nm fluorescence, primary screen (AID 1100). The note with it: small-molecule microarray, higher = more signal.
Assay [4] in a line: change in splice reporter luminescence, either direction, cell-based, HEK293, spliceosome inhibition project, primary screen (AID 1101).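 Further: HEK293 cells carrying a splicing-competent luciferase reporter gene; test concentration not given here.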 Particulars: HEK293 splicing luciferase reporter, 24 h, higher = more signal, called active from +8 up or from −8 down. On the technique in general: In a reporter assay the amount or activity of a reporter protein is the signal.
In assay [5] the target is Fibroblast growth factor 10 (Homo sapiens) (UniProt O15520). In words: compounds binding fibroblast growth factor 10 – biochemical, small-molecule microarray, 635 nm fluorescence, primary screen (AID 1102). The note with it: FGF10 binding, fluorescence 635 nm, higher = more signal.
Fibroblast growth factor 10 (Homo sapiens), sequence (O15520 whole entry, looked up): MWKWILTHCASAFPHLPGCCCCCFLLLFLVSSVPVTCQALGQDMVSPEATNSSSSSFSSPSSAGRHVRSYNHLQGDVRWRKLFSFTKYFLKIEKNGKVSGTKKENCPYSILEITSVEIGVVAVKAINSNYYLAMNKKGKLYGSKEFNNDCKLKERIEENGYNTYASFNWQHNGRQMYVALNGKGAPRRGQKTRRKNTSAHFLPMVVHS
For assay [6], the system named is glycogen synthase kinase-3 (GSK3A per assay name; protocol says GSK3B). Kind of assay: compounds binding glycogen synthase kinase-3 – biochemical, small-molecule microarray, 635 nm fluorescence, GSK3A, primary screen (AID 1103). Further: the record names both GSK3A and GSK3B. Particulars: fluorescence 635 nm, higher = more signal.
For assay [7], the target named is Epidermal growth factor receptor (Homo sapiens) (UniProt P00533). In words: compounds binding epidermal growth factor receptor – biochemical, small-molecule microarray, 635 nm fluorescence, primary screen (AID 1104).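 Further: score merges 667 nm emission intensity with spot signal to noise over triplicate slides.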 The note with it: EGFR binding, higher = more signal.
Epidermal growth factor receptor (Homo sapiens), sequence (P00533 whole entry, looked up): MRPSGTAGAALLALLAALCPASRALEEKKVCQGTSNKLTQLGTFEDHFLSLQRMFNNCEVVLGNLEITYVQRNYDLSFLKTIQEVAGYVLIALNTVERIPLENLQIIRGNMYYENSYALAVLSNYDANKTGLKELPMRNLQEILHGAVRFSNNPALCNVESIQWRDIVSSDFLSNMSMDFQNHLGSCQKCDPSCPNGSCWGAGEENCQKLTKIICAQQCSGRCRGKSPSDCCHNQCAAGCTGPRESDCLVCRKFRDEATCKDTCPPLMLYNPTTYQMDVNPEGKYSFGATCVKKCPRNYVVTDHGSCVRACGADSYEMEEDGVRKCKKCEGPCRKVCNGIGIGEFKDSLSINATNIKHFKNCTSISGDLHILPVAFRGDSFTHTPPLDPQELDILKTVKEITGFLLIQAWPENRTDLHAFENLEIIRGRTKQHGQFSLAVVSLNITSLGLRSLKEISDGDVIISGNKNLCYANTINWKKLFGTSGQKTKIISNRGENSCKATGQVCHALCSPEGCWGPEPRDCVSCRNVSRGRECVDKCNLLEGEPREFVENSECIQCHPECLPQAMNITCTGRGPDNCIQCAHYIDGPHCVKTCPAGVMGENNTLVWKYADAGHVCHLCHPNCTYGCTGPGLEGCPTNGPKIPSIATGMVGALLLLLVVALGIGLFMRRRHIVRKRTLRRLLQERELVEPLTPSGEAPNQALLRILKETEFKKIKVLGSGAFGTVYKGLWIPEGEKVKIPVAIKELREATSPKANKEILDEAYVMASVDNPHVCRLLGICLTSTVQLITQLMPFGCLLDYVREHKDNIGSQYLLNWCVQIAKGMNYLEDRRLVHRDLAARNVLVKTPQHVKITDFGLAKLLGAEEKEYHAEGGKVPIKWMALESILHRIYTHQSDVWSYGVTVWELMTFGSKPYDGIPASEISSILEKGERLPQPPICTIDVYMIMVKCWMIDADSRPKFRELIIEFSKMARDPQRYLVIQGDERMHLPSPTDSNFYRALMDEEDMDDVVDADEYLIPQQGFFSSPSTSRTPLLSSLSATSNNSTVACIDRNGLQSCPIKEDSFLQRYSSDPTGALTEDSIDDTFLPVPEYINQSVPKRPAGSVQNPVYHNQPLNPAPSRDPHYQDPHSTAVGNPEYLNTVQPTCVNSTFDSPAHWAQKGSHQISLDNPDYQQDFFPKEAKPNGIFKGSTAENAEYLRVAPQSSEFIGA
The target of assay [8] is Follistatin-related protein 3 (Homo sapiens) (UniProt O95633). Kind of assay: compounds binding follistatin-related protein 3 – biochemical, small-molecule microarray, 635 nm fluorescence, primary screen (AID 1105).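 Further: score merges emission near 667 nm and signal to noise per printed spot across three slides.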 The note with it: FSTL3 binding, higher = more signal.
Follistatin-related protein 3 (Homo sapiens), sequence (O95633 whole entry, looked up): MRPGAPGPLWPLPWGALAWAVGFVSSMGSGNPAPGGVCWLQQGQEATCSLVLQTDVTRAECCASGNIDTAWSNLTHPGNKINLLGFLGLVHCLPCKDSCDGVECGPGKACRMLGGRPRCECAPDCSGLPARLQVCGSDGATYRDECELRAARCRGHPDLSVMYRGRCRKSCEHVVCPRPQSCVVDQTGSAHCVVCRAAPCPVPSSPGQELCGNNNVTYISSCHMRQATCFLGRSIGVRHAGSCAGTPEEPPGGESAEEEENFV
The target of assay [9] is Dickkopf-related protein 1 (Homo sapiens) (UniProt O94907). Kind of assay: small molecules binding DKK1 protein – biochemical, small-molecule microarray, 635 nm fluorescence scan, primary screen (AID 1106).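 Further: score merges emission near 667 nm with signal to noise over three replicate slides.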 The note with it: higher = more signal.
Dickkopf-related protein 1 (Homo sapiens), sequence (O94907 whole entry, looked up): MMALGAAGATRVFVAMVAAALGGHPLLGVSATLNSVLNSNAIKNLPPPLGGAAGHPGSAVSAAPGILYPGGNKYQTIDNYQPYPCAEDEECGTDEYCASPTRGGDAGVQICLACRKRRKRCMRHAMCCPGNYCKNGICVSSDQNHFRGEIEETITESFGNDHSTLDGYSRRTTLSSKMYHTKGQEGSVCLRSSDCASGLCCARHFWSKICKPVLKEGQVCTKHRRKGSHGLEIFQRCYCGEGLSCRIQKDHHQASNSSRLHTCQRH
For assay [10], the system named is Inhibin beta A chain (activin A). In words: small molecules binding activin A – biochemical, small-molecule microarray, 635 nm fluorescence scan, primary screen (AID 1107).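 Further: mouse activin A protein probed at 4.33 µg/mL on printed slides; score merges bound-protein fluorescence near 667 nm with spot signal-to-noise.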 Particulars: INHBA, higher = more signal.

Activity calls are given as the source filed them.

For the compound `O=C1C=C[C@@H](O)[C@@H]2[C@@H]3C(=O)N(C4CCCCC4)C(=O)[C@@H]3CC[C@@H]12`, the composite z-score was 0.252 in [1]; -0.0259 in assay [2]; -0.369 in assay [3]; 1.07 in [5]; 0.708 in assay [6]; 0.378 in [7]. Moreover, the composite z-score in assay [8] was 0.797; in assay [9], 0.844; in assay [10], 0.234. Moreover, the z-score in assay [4] was 2.14 (inactive).

For the compound `Cc1ccc2[nH]c3nc(CCCn4ccnc4-c4ccccc4)nnc3c2c1`, the composite z-score in assay [1] is 0.663; in assay [2], -0.28; in assay [3] it was -0.0165; in assay [5] it was 0.632; in assay [6], 1.22; in assay [7], 0.32. For the same compound, the composite z-score in assay [8] was 1.31; in assay [9] it was 0.869; in assay [10], -0.739. Moreover, in [4], the z-score was -0.128 (inactive).

Regarding `CON=C(C)CCN1CCCCc2nc(C)c(C)cc21`, the composite z-score in assay [1] is 0.636; in assay [2], -0.144; in assay [3], -0.0831; in [5], 0.443; in assay [6], 0.213; in [7] it was 0.657. The composite z-score was determined as 0.507 in [8], 0.881 in assay [9] and 1.52 in assay [10]. Also, the z-score in assay [4] is 0.248 (inactive).

In the case of `CCOC(=O)[C@H](Cc1ccccc1)NC(=O)CCC1CC(OC(=O)NCc2ccc3c(c2)OCO3)CC2(CCCC(COC(=O)NCCCN3CCCC3=O)O2)O1` (stereo not given in full), the composite z-score was 0.465 in [1]; -0.505 in assay [2]; -0.431 in [3]; 0.573 in [5]; 0.852 in assay [6]; 0.494 in assay [7]. Besides, the composite z-score was determined as 0.645 in assay [8], 0.543 in assay [9] and 0.312 in [10]. For the same compound, the z-score in [4] was -0.199 (inactive).

In the case of `CC(C)(C)N1C(=O)[C@H]2[C@@H]3C(=CC[C@H]2C1=O)C(=O)[C@H]1O[C@H]1[C@H]3O`, the composite z-score in [1] is 1.09; in assay [2] it was -0.366; in assay [3], -0.779; in [5] it was 0.0491; in assay [6], 0.138; in assay [7], 0.144. Also, the composite z-score in assay [8] was -0.162; in assay [9], 0.512; in [10], 0.555. In addition, the z-score in [4] was 3.47 (inactive).

On to `CCCNC(=O)OC[C@H]1O[C@H](CCON=C2c3cc(OC)ccc3O[C@H](c3cccc(OC)c3)[C@H]2O)C=C[C@@H]1Oc1ccc(OC)cc1`, for which the composite z-score in assay [1] was 0.204; in assay [2] it was 0.0079; in [3] it was -0.0136; in [5] it was 0.744; in assay [6] it was 0.21; in assay [7], 0.474. The values for the composite z-score in [8], in assay [9] and in [10] were 0.54, 0.273 and -0.479, respectively. Besides, in assay [4], the z-score was -0.553 (inactive).

As to `COC(=O)[C@H](C)NC(=O)CCC1CC(OC(=O)NCc2cccc3ccccc23)CC2(CCCC(COC(=O)NCCc3ccccc3OC)O2)O1` (stereo not given in full), the composite z-score in assay [1] is 0.906; in assay [2], -0.0471; in [3] it was -0.433; in assay [5], 1.23; in assay [6], 1.12; in assay [7], 0.454. The composite z-score in [8] is 1.25; in assay [9], 0.686; in [10] it was -0.267. In addition, in [4], the z-score was -0.105 (inactive).

For the compound `CC(=O)OC[C@H]1O[C@H](CCON=C(C)C)C=C[C@@H]1OC(C)=O`, the composite z-score in assay [1] was 0.475; in assay [2], -0.22; in [3], 0.116; in assay [5], -0.0068; in [6], -0.329; in assay [7], 0.187. Moreover, the composite z-score in assay [8] stood at 0.296; in assay [9], 0.41; in [10] it was 1.12. Also, the z-score in assay [4] was 0.384 (inactive).

With `CON(C)C(=O)c1nnc2c(n1)[nH]c1ccccc12`, the composite z-score in assay [1] is 0.214; in [2], 0.256; in [3], -0.0786; in [5], 0.692; in [6] it was 0.217; in assay [7], 0.319. Further, the composite z-score came out at 0.651 in [8], 0.377 in assay [9] and 0.221 in assay [10]. Besides, the z-score in assay [4] is -0.562 (inactive).

Turning to `CC(C)(C)N1C(=O)[C@H]2[C@H]3[C@H](O)[C@H](O)CC(=NNC(=O)OCc4ccccc4)[C@@H]3CC[C@H]2C1=O`, the composite z-score in assay [1] is -0.106; in assay [2], -0.348; in [3], -0.518; in [5] it was 0.487; in assay [6] it was 0.554; in assay [7] it was 0.251. The composite z-score in assay [8] is 0.376; in [9], 0.455; in assay [10] it was -0.337. The z-score in assay [4] is 0.305 (inactive).

As for `COc1cccc([C@H]2Oc3ccc(OC)cc3C(=NO[C@@H](C)c3cc(-c4c(C)cc(C)cc4C)no3)[C@@H]2O)c1`, the composite z-score in assay [1] was 0.288; in [2] it was 0.838; in [3], 1.53; in assay [5], -1.66; in assay [6], -0.532; in assay [7] it was -2.38. In addition, the composite z-score in assay [8] is -1.99; in assay [9], -3.26; in assay [10] it was 0.313. Further, the z-score in assay [4] was -0.328 (inactive).

Turning to `C=CC[C@@H]1C=C[C@H](ON=C(C)CCN2CCCCc3nc(C)c(C)cc32)[C@@H](CO)O1`, the composite z-score in [1] is 1.14; in assay [2], -0.406; in assay [3] it was -0.804; in assay [5], 0.497; in [6], 1.29; in assay [7], 1.51. The composite z-score in assay [8] was determined as 1.43; in assay [9] it was 1.63; in assay [10] it was 1.5. For the same compound, the z-score in assay [4] was -0.102 (inactive).

Take `COc1cccc([C@H]2Oc3ccc(OC)cc3C(=NOCC[C@@H]3C=C[C@H](OC(C)=O)[C@@H](COC(C)=O)O3)[C@@H]2O)c1`: the composite z-score in assay [1] is 1.21; in assay [2], 0.0266; in assay [3], -0.153; in assay [5], 0.696; in assay [6], 0.321; in [7], 0.274. Besides, the composite z-score is 0.795 in assay [8], 0.718 in assay [9] and 0.842 in assay [10]. The z-score in [4] is -0.019 (inactive).

`COC(=O)[C@H](C)NC(=O)CCC1CC(OC(=O)NCc2cccc3ccccc23)CC2(CCCC(COC(=O)NCCC(C)C)O2)O1` (stereo not given in full): the composite z-score is 1.41 in assay [1]; -0.144 in assay [2]; -0.391 in assay [3]; 0.481 in assay [5]; 0.247 in assay [6]; 0.374 in assay [7]. Further, the composite z-score in assay [8] was 0.463; in assay [9], 0.188; in assay [10], 0.199. Further, the z-score in assay [4] was -0.119 (inactive).
